Paper PMC9838217, “Structure of SALL4 zinc finger domain reveals link between AT-rich DNA binding and Okihiro syndrome”
Substitutions are numbered along the chain they refer to.

Key:
Test in all cases: HT-SELEX; high values mean tight binding
Details in all cases: protein: recombinant; vector His6-GST; dsDNA, one strand shown
[1] = biological target: T1, SALL4 ZFC4 WT (HT-SELEX) (Mus musculus, UniProt Q8BX22 870-940)
T1 sequence: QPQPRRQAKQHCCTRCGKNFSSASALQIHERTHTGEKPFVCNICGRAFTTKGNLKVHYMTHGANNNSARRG
Summary of the method: (§1)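 Each canonical k-mer's binding signal is its read fraction expressed as fold change over the initial random library. Reads came from MiSeq sequencing, scanned for 6-mers, after up to 6 triplicate cycles in which purified recombinant mouse SALL4 zinc finger cluster 4 (residues 870–940, 1 µg) bound library DNA (1.5 µg first cycle, 200 ng later) in 100 µl of 10 mM Tris–HCl pH 7.5, 50 mM NaCl, poly(dI-dC), DTT for 10 min at room temperature. Complexes were then Ni2+ bead-captured, washed, PCR-amplified and reselected.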

[2] = biological target: T2, SALL4 ZFC4 R900W (HT-SELEX) (Mus musculus, UniProt Q8BX22 870-940, R900W)
T2 sequence: T1 sequence with R31W
Summary of the method: as §1

[3] = biological target: T3, SALL4 ZFC4 G921D (HT-SELEX) (Mus musculus, UniProt Q8BX22 870-940, G921D)
T3 sequence: T1 sequence with G52D
Summary of the method: as §1

Row | Sequence | binding signal [1] | binding signal [2] | binding signal [3]
1 | CATATG | 1.44 ± 0.156 fold-change vs cycle 0 | 1.37 ± 0.112 fold-change vs cycle 0 | 1.32 ± 0.0777 fold-change vs cycle 0
2 | AAATTA | 3.81 ± 0.372 fold-change vs cycle 0 | 2.45 ± 0.183 fold-change vs cycle 0 | 2.13 ± 0.261 fold-change vs cycle 0
3 | CACTGG | 0.426 ± 0.00956 fold-change vs cycle 0 | 0.508 ± 0.0154 fold-change vs cycle 0 | 0.615 ± 0.0147 fold-change vs cycle 0
4 | ACATCG | 0.64 ± 0.0291 fold-change vs cycle 0 | 0.729 ± 0.00758 fold-change vs cycle 0 | 0.829 ± 0.0505 fold-change vs cycle 0
5 | CCTTCC | 0.487 ± 0.0167 fold-change vs cycle 0 | 0.593 ± 0.0214 fold-change vs cycle 0 | 0.661 ± 0.0352 fold-change vs cycle 0
6 | ACGGAA | 0.706 ± 0.0319 fold-change vs cycle 0 | 0.803 ± 0.0284 fold-change vs cycle 0 | 0.868 ± 0.0441 fold-change vs cycle 0
7 | AATTGA | 1.92 ± 0.0967 fold-change vs cycle 0 | 1.88 ± 0.0991 fold-change vs cycle 0 | 1.75 ± 0.142 fold-change vs cycle 0
8 | AATAAC | 2.58 ± 0.181 fold-change vs cycle 0 | 2.03 ± 0.114 fold-change vs cycle 0 | 1.79 ± 0.168 fold-change vs cycle 0
9 | GAGCAC | 0.415 ± 0.0413 fold-change vs cycle 0 | 0.537 ± 0.0508 fold-change vs cycle 0 | 0.674 ± 0.0417 fold-change vs cycle 0
10 | CCATTC | 0.803 ± 0.0377 fold-change vs cycle 0 | 0.923 ± 0.0207 fold-change vs cycle 0 | 0.938 ± 0.0225 fold-change vs cycle 0
11 | AACCCG | 0.371 ± 0.0321 fold-change vs cycle 0 | 0.432 ± 0.0178 fold-change vs cycle 0 | 0.538 ± 0.0569 fold-change vs cycle 0
12 | AGTAAA | 1.96 ± 0.143 fold-change vs cycle 0 | 2.08 ± 0.144 fold-change vs cycle 0 | 1.78 ± 0.193 fold-change vs cycle 0
13 | TATCGA | 1.23 ± 0.0345 fold-change vs cycle 0 | 1.2 ± 0.0508 fold-change vs cycle 0 | 1.22 ± 0.03 fold-change vs cycle 0
14 | GTAAGA | 1.45 ± 0.0375 fold-change vs cycle 0 | 1.6 ± 0.0704 fold-change vs cycle 0 | 1.42 ± 0.0981 fold-change vs cycle 0
15 | TACGGA | 0.719 ± 0.0383 fold-change vs cycle 0 | 0.834 ± 0.0149 fold-change vs cycle 0 | 0.856 ± 0.0265 fold-change vs cycle 0
16 | AGAACG | 0.692 ± 0.0289 fold-change vs cycle 0 | 0.817 ± 0.046 fold-change vs cycle 0 | 0.844 ± 0.0513 fold-change vs cycle 0
17 | CCTTAG | 0.925 ± 0.0277 fold-change vs cycle 0 | 1.06 ± 0.0431 fold-change vs cycle 0 | 1.04 ± 0.0492 fold-change vs cycle 0
18 | AGGACC | 0.441 ± 0.038 fold-change vs cycle 0 | 0.54 ± 0.0359 fold-change vs cycle 0 | 0.632 ± 0.0389 fold-change vs cycle 0
19 | AGTGTC | 0.664 ± 0.023 fold-change vs cycle 0 | 0.81 ± 0.0199 fold-change vs cycle 0 | 0.9 ± 0.0262 fold-change vs cycle 0
20 | CATACA | 1.36 ± 0.0385 fold-change vs cycle 0 | 1.37 ± 0.0315 fold-change vs cycle 0 | 1.32 ± 0.0664 fold-change vs cycle 0
21 | AAATGT | 1.68 ± 0.0685 fold-change vs cycle 0 | 1.7 ± 0.0668 fold-change vs cycle 0 | 1.58 ± 0.133 fold-change vs cycle 0
22 | GGTTAA | 1.23 ± 0.0345 fold-change vs cycle 0 | 1.4 ± 0.0959 fold-change vs cycle 0 | 1.3 ± 0.0896 fold-change vs cycle 0
23 | TGGTAA | 1.41 ± 0.0525 fold-change vs cycle 0 | 1.47 ± 0.055 fold-change vs cycle 0 | 1.4 ± 0.0814 fold-change vs cycle 0
24 | AGTCTG | 0.76 ± 0.0287 fold-change vs cycle 0 | 0.869 ± 0.0157 fold-change vs cycle 0 | 0.92 ± 0.0107 fold-change vs cycle 0
25 | CTACCC | 0.454 ± 0.0263 fold-change vs cycle 0 | 0.523 ± 0.00774 fold-change vs cycle 0 | 0.607 ± 0.0541 fold-change vs cycle 0
26 | AATACT | 2.02 ± 0.117 fold-change vs cycle 0 | 1.99 ± 0.126 fold-change vs cycle 0 | 1.82 ± 0.161 fold-change vs cycle 0
27 | AAACCA | 1.14 ± 0.0582 fold-change vs cycle 0 | 1.23 ± 0.0362 fold-change vs cycle 0 | 1.24 ± 0.0488 fold-change vs cycle 0
28 | GACCTC | 0.415 ± 0.0384 fold-change vs cycle 0 | 0.51 ± 0.0119 fold-change vs cycle 0 | 0.644 ± 0.0572 fold-change vs cycle 0
29 | GGACCA | 0.389 ± 0.0179 fold-change vs cycle 0 | 0.466 ± 0.011 fold-change vs cycle 0 | 0.557 ± 0.0733 fold-change vs cycle 0
30 | AGAACC | 0.8 ± 0.0457 fold-change vs cycle 0 | 0.93 ± 0.0272 fold-change vs cycle 0 | 0.981 ± 0.014 fold-change vs cycle 0
